# Data published in PubChem BioAssay (NCATS).
# Where “and” joins values, the source holds several entries; their conditions need not be identical. Identical values can stand only once. Inconclusive results are not listed. Entries that show only a call come without a potency. Values without a mark were called inactive. Calls of active or inactive are those of the source. Unless noted, the call rests on the fitted dose curve; in most records, active means well fitted curve in the direction sought with a large enough effect; inconclusive means small, poorly fitted or top-dose-only effect, or another doubt; inactive means no such curve, though single readings can be large; an effect the other way counts as inactive or inconclusive.
# Legend:
# [1] = Primary qHTS for small molecule stabilizers of the endoplasmic reticulum resident proteome: Secreted ER Calcium Modulated Protein (SERCaMP) assay (AID 1508630)
# Outline: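 The SH-SY5Y reporter protocol was run at 3 concentrations up to 38.3 uM (primary) or 11 concentrations (follow-up): 16 h compound, 100 nM thapsigargin for 4 h, then extracellular luciferase luminescence.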
# [2] = molecular target: Calcium and integrin-binding protein 1 (Homo sapiens) (UniProt Q99828); test: Primary qHTS for Identification of Calcium Integrin Binding Protein 1 (CIB1) Competitor (AID 1508620);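 further: GST tagged CIB1 binding a fluorescein labelled alphaIIb integrin peptide tracer; top concentration of the series differs between compounds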
# Outline: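 CIB1-GST (1 uM final) and compound incubated 15 min at room temperature before adding FITC-alphaIIb peptide tracer (100 nM final). Competition for binding read by fluorescence polarization (ex 480, em 540) after another 15 min at room temperature.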
# [3] = Primary qHTS for inhibitors of nuclear receptor binding SET domain protein 2 (NSD2) in an isogenic RCH-ACV NSD2 p.E1099K mutant (9B) (AID 1645876); further: nearly all actives have a fitted effect of over 70% in size; further: potency means the concentration at half of the fitted maximal effect
# [4] = molecular target: Cytochrome P450 2D6 (Homo sapiens) (UniProt P10635); test: Cytochrome P450 family 2 subfamily D member 6 (CYP2D6) small molecule antagonists: luciferase biochemical (cell-free) qHTS assay (AID 1645840; active means well fitted curve in the direction sought with a large enough effect in the repeat runs; an effect the other way counts as inactive or inconclusive; further: nearly all actives have a fitted effect of over 55% in size; further: potency means the concentration at half of the fitted maximal effect; on activity change, negative = inhibition: series mostly up to about 57 µM)
# Outline: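 P450-Glo CYP2D6 system: proluciferin substrate converted by enzyme to luciferin, read by luminescence proportional to activity. Enzyme-substrate mix with compound 10 min at room temperature, then NADPH regeneration 1 h before detection reagent.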
# [5] = molecular target: Cytochrome P450 2C9 (Homo sapiens) (UniProt P11712); test: Cytochrome P450 family 2 subfamily C member 9 (CYP2C9) small molecule antagonists: luciferase biochemical (cell-free) qHTS assay (AID 1645842; active means well fitted curve in the direction sought with a large enough effect in the repeat runs; an effect the other way counts as inactive or inconclusive; further: nearly all actives have a fitted effect of over 55% in size; further: potency means the concentration at half of the fitted maximal effect; on activity change, negative = inhibition: series mostly up to about 57 µM)
# Outline: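 P450-Glo CYP2C9 system: proluciferin substrate with enzyme in mix containing 0.4% BSA, 10 min at room temperature, then NADPH regeneration solution added and incubated 1 h at 37C. Detection reagent stopped reaction; luminescence read after 20 min as RLU.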
# [6] = Cytotoxicity counterscreen for inhibitors of SARS-CoV-2 cell entry (AID 1645845; calls by dose curve; further: series mostly up to about 57 µM; nearly all actives have a fitted effect of over 50% in size); conditions: outcome: dose series up to 57.1 µM unless noted
# Outline: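 ATP-content luminescence (ATPLite 1step, 15 min RT) read after 48 h compound exposure of Expi293F cells stably expressing human ACE2; normalized to cells-only wells and media-only wells.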
# [7] = Counterscreen qHTS for small molecule stabilizers of the endoplasmic reticulum resident proteome: GLuc-NoTag assay (AID 1508627); further: series mostly up to about 76 µM
# Outline: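 Counterscreen line: SH-SY5Y-GLuc-NoTag cells, treated with compound 19 hr before a 4 hr, 100 nM thapsigargin calcium depletion. Secreted Gaussia luciferase in the medium was measured by luminescence after coelenterazine was added (0.07x final), with cells unlysed.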
# [8] = Cell Viability qHTS for small molecule stabilizers of the endoplasmic reticulum resident proteome (AID 1508629); conditions: cell viability counter-screen, 100 nM thapsigargin for final 4 h;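 further: human SH-SY5Y neuroblastoma cells carrying the GLuc-SERCaMP reporter; compound exposure about 46 h in total before the viability read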
# [9] = Confirmatory qHTS for small molecule stabilizers of the endoplasmic reticulum resident proteome: Secreted ER Calcium Modulated Protein (SERCaMP) assay (AID 1508628); further: series mostly up to about 76 µM; nearly all actives have a fitted effect of over 40% in size
# Outline: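 Reporter secretion upon ER calcium depletion (100 nM thapsigargin, 4 h, 37C) is measured as medium luminescence with coelenterazine, after 16 h compound pretreatment of SH-SY5Y-GLuc-SERCaMP cells; primary at three concentrations up to 38.3 uM, follow-up at 11 (up to 76.6 uM).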
# [10] = molecular target: Papain (Carica papaya) (UniProt P00784); test: Primary qHTS assay for inhibitors of the protease papain (AID 1645873);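 further: papain turnover of Z-FR-AMC read as the AMC fluorescence gain over 10 min; series mostly up to about 50 µM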
# Sequence of Papain (Carica papaya) (P00784 whole entry, looked up): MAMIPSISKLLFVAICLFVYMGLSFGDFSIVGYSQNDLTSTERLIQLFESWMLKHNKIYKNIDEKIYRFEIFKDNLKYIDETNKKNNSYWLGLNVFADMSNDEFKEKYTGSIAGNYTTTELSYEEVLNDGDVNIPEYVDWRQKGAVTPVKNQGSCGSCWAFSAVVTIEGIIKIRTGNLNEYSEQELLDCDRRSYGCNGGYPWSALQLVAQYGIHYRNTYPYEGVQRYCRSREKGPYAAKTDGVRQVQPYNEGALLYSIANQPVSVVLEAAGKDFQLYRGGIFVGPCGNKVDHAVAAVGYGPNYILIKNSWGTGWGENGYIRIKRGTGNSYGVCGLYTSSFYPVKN
# Sequence of Calcium and integrin-binding protein 1 (Homo sapiens) (Q99828 whole entry, looked up): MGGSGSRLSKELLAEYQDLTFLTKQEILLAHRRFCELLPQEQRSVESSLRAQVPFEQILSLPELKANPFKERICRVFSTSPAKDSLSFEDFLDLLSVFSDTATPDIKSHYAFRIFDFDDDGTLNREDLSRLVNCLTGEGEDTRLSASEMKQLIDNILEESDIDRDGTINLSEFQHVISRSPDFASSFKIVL
# Sequence of Cytochrome P450 2D6 (Homo sapiens) (P10635 whole entry, looked up): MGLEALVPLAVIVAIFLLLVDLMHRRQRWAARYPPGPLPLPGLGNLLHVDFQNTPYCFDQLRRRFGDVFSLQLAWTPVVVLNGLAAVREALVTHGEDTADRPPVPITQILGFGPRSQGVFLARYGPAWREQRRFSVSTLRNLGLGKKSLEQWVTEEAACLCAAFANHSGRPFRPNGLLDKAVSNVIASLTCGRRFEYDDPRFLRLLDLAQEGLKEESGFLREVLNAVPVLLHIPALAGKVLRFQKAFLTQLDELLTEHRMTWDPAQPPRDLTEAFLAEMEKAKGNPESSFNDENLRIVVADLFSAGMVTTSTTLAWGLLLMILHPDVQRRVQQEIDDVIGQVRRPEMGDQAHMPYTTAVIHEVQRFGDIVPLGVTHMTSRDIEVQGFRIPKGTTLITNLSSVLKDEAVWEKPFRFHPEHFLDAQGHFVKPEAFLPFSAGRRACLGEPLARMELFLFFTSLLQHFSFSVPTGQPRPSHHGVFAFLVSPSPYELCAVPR
# Sequence of Cytochrome P450 2C9 (Homo sapiens) (P11712 whole entry, looked up): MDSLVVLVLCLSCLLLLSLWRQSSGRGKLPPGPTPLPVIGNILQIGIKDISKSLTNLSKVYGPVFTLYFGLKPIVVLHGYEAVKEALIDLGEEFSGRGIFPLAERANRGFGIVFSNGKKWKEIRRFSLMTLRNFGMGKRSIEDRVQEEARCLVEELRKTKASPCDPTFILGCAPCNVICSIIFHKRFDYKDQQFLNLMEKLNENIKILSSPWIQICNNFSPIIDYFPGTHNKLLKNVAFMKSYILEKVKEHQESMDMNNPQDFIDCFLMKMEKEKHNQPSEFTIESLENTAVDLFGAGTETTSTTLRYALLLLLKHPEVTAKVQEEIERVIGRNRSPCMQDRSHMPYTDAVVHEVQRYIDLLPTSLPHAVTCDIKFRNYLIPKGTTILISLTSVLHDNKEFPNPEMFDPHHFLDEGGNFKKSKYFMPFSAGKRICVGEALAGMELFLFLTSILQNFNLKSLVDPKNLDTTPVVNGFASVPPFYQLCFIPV
structure (smiles),measurement,setting,value
Cc1cccc(C(C)c2cnc[nH]2)c1C (centres undefined),outcome,[1],inactive
CN1[C@@H]2CC[C@H]1CC(OC(=O)C1C=Nc3ccccc31)C2 (some centres undefined),Potency,[2],inactive
same,Potency,[3],inactive
COCC(C)N(C(=O)CCl)c1c(C)csc1C (centres undefined),Potency,[4],inactive
same,Potency,[5],13.5 µM (active)
Oc1ccc2c3c1O[C@H]1[C@H](N(CCCl)CCCl)CC[C@@]4(O)[C@@H](C2)N(CC2CC2)CC[C@]314,Potency,[2],inactive
same,"activity change, negative = viability loss",[3],-5.8% [at 9.23 µM]
CC(=O)OC1CC(O)C(C)(C)C2CC(OC(C)=O)C3(C)C(CCC4(C)C(c5ccoc5)C(=O)C5OC543)C12C (centres undefined),Potency,[2],inactive
same,Potency,[3],inactive
C[C@]12CC[C@H]3[C@@H](CC[C@@]45O[C@@H]4C(O)=C(C#N)C[C@]35C)[C@@H]1CC[C@@H]2O,outcome,[6],inactive
same,Potency,[3],16.6 µM (active)
O[C@H]1[C@H]2[C@H](O)CCCN2C[C@H]1O,outcome,[7],inactive
same,max response,[8],13.7% and 34.4%
COc1cc(C(=O)O[C@H]2[C@@H]3C=CO[C@@H](O[C@@H]4O[C@H](CO)[C@@H](O)[C@H](O)[C@H]4O)[C@@H]3[C@@]3(CO)O[C@@H]23)ccc1O,Potency,[2],inactive
same,Potency,[3],inactive
CCC(C)(C#N)O[C@@H]1O[C@H](CO)[C@@H](O)[C@H](O)[C@H]1O (some centres undefined),Potency,[2],inactive
same,Potency,[3],inactive
CN1[C@H]2C[C@H](OC(=O)[C@H](CO)c3ccccc3)C[C@@H]1[C@@H](O)C2,Potency,[2],inactive
same,Potency,[3],inactive
COc1ccc2c(c1)[C@@]13CCCC[C@H]1[C@@H](C2)NCC3,Potency,[9],inactive
C=CCN1CC[C@]23c4c5ccc(O)c4O[C@@H]2/C(=N/N=C2\CC[C@@]4(O)C6Cc7ccc(O)c8c7[C@@]4(CCN6CC=C)[C@@H]2O8)CC[C@@]3(O)C1C5,outcome,[1],inactive
CC1(C)S[C@@H]2[C@H](N)C(=O)N2[C@H]1C(=O)O,outcome,[1],inactive
CCCC(C)C1(CC)C(=O)NC(=O)NC1=O (centres undefined),Potency,[4],inactive
same,Potency,[5],inactive
CC(=O)OC12C(O)C(C)C3(O)C4C=C(C)C(=O)C4CC(CO)=CC3C1C2(C)C (centres undefined),Potency,[2],inactive
same,Potency,[3],inactive
CC(C)C1(OO)C=C2C(=O)CC3C(C)(C(=O)O)CCCC3(C)C2CC1 (centres undefined),Potency,[2],inactive
same,Potency,[3],inactive
COc1ccc2c(c1)/C(=C/c1cnc[nH]1)C(=O)N2,outcome,[1],inactive
same,Potency,[3],13 µM (active)
CCCCCCCCOC(=O)c1ccccc1C(=O)OCCCCCCCC,Potency,[4],inactive
O=[N+]([O-])/C=C/c1ccc2c(c1)OCO2,Potency,[10],inactive
O=C(N1CCOCC1)N1CCN(c2ccc(Cl)cc2)CC1,Potency,[2],inactive
same,Potency,[3],inactive
[Cl-].[Cl][Pt].[NH2-].[NH2-].c1ccncc1,Potency,[10],inactive
Cc1cc(C)cc(C(=O)OC2C[C@H]3CC[C@@H](C2)N3C)c1 (some centres undefined),outcome,[7],inactive
N#CC(OC1OC(COC2OC(CO)C(O)C(O)C2O)C(O)C(O)C1O)c1ccccc1 (centres undefined),Potency,[2],inactive
same,Potency,[3],inactive
COC1C(O)C(OC2CCC3(C=O)C(CCC4C3CCC3(C)C(C5=CC(=O)OC5)CCC43O)C2)OC(C)C1OC1OC(CO)C(O)C(O)C1O (centres undefined),Potency,[2],inactive
same,Potency,[3],0.171 µM (active)
Ic1ccccc1CNC1C2CCN(CC2)C1C(c1ccccc1)c1ccccc1 (centres undefined),outcome,[1],inactive
same,Potency,[10],inactive
C[C@H]1O[C@@H](O[C@H]2C[C@@H](O)[C@]3(CO)C4C(CC[C@]3(O)C2)[C@@]2(O)CC[C@H](C3=CC(=O)OC3)[C@@]2(C)C[C@H]4O)[C@@H](O)[C@@H](O)[C@H]1O (some centres undefined),Potency,[2],inactive
same,Potency,[3],0.153 µM (active)
C=CC(C)(O)CC/C=C(\C)C(=O)O[C@H]1[C@H](O)[C@@H](CO)O[C@@H](OC(=O)[C@]23CCC(C)(C)CC2C2=CCC4[C@@]5(C)CC[C@H](O[C@@H]6O[C@H](CO[C@@H]7OC[C@H](O)[C@H](O)[C@H]7O[C@@H]7OC[C@@H](O)[C@H](O)[C@H]7O)[C@@H](O)[C@H](O)[C@H]6O)C(C)(C)C5CC[C@@]4(C)[C@]2(C)CC3)[C@@H]1OC1OC(C)C(O[C@@H]2OC[C@@H](O)[C@H](O[C@@H]3OC[C@@H](O)[C@H](O)[C@H]3O)[C@H]2O)C(O)C1O (some centres undefined),"activity change, negative = inhibition",[2],-11.1% [at 12.4 µM]
same,"activity change, negative = viability loss",[3],-17.9% [at 9.23 µM]
Clc1ccc(N2C[C@H]3CC[C@@H](C2)N3)nn1,Potency,[2],inactive
same,Potency,[3],inactive
CCNC(C)Cc1cccc(C(F)(F)F)c1 (centres undefined),Potency,[4],3.79 µM (active)
